What all share (test): PBM binding z-score (relative to random genomic background probes); higher = stronger binding; sequences stand for … in GC…GCGATTGACAGCGTAGAATGAAGG
Experiment [1] concerns FXR:RXRa (NR concentration 270 nM, RXRa partner concentration 90 nM). Summed up: (§1)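 Scanned fluorescence from custom Agilent 4×180K protein-binding microarrays was regression-normalized. Binding z-scores use random background probes as reference. Ligand-free nuclear receptor dimers were incubated on the arrays for 1 h and detected with antibodies against each partner (one per run).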

The test system of experiment [2] is LXRa:RXRa (NR concentration 270 nM, RXRa partner concentration 90 nM). Summed up: as §1
Experiment [3] deals with LXRa homodimer (NR concentration 270 nM). Summed up:
as §1

The subject of experiment [4] is LXRb:RXRa (NR concentration 270 nM, RXRa partner concentration 90 nM). Summed up: as §1
In experiment [5] the test system is LXRb homodimer (NR concentration 270 nM). Summed up:
as §1

The subject of experiment [6] is PPARa:RXRa (NR concentration 270 nM, RXRa partner concentration 90 nM). Summed up:
as §1

In experiment [7] the test system is PPARg:RXRa (NR concentration 180 nM, RXRa partner concentration 90 nM). Summed up: as §1
Experiment [8] relates to PPARg:RXRa 270nM:90nM, anti-RXR (NR concentration 270 nM, RXRa partner concentration 90 nM). Summed up: as §1
Experiment [9] concerns PPARg:RXRa 30nM:10nM, anti-RXR (NR concentration 30 nM, RXRa partner concentration 10 nM). Summed up:
as §1

Experiment [10] deals with PPARg:RXRa 90nM:30nM, anti-RXR (NR concentration 90 nM, RXRa partner concentration 30 nM). Summed up:
as §1

The test system of experiment [11] is PPARg:RXRa DBDmut IVT, anti-RXR (DBD mutation: RXRa K156A/R161A, NR concentration 270 nM, RXRa partner concentration 90 nM). Summed up:
as §1

The subject of experiment [12] is PPARg:RXRa IVT, anti-PPARg (NR concentration 270 nM, RXRa partner concentration 90 nM). Summed up: as §1
Experiment [13] relates to PPARg DBDmut:RXRa IVT, anti-PPARg (DBD mutation: PPARg1 K132A/R137A, NR concentration 270 nM, RXRa partner concentration 90 nM). Summed up:
as §1

Experiment [14] has as its system PPARg DBDmut IVT, anti-PPARg (DBD mutation: PPARg1 K132A/R137A, NR concentration 270 nM). Summed up: as §1
The subject of experiment [15] is PPARg homodimer (NR concentration 180 nM). Summed up:
as §1

The test system of experiment [16] is PXR:RXRa (NR concentration 270 nM, RXRa partner concentration 90 nM). Summed up:
as §1

In experiment [17] the test system is PXR homodimer (NR concentration 270 nM). Summed up: as §1
Experiment [18] relates to RARa:RXR (NR concentration 270 nM, RXRa partner concentration 90 nM). Summed up: as §1
In experiment [19] the test system is RARa homodimer (NR concentration 270 nM). Summed up:
as §1

Experiment [20] deals with RARb:RXRa (NR concentration 270 nM, RXRa partner concentration 90 nM). Summed up: as §1

Our source for the PBM binding z-score values is the supplement of paper PMC6555819.

Regarding AAAATGAGGTTATTAAGATCAGGGAATTGCGGTC, the PBM binding z-score was 1.95 in [1]; 1.63 in [2]; 0.3 in experiment [3]; 1.44 in experiment [4]; -0.0347 in experiment [5]; 2.8 in [6]. Besides, the PBM binding z-score is 2.05 in [7]; 2.19 in experiment [8]; 0.556 in experiment [9]; 1.48 in experiment [10]; 3.99 in [11]; 3.21 in [12]. Also, the PBM binding z-score was 0.794 in experiment [13]; 0.452 in experiment [14]; 0.921 in experiment [15]; 1.23 in experiment [16]; 0.722 in [17]; 1.41 in [18]. For the same sequence, the PBM binding z-score in experiment [19] stood at 0.567; in experiment [20], 1.51.
For the sequence GCAGACAGGTGAAACGCAGGCAACTCAGGGTGGC, the PBM binding z-score is -0.553 in experiment [1]; -0.232 in experiment [2]; -0.806 in experiment [3]; -0.499 in experiment [4]; -1.09 in experiment [5]; 0.513 in [6]. For the same sequence, the PBM binding z-score was 0.448 in experiment [7]; -0.314 in experiment [8]; -0.566 in experiment [9]; -0.565 in experiment [10]; 0.648 in experiment [11]; 0.278 in experiment [12]. Also, the PBM binding z-score was -0.31 in experiment [13]; -0.728 in experiment [14]; -0.411 in experiment [15]; -0.21 in [16]; -0.499 in experiment [17]; 0.0177 in experiment [18]. For the same sequence, the PBM binding z-score was -0.602 in [19] and 0.594 in experiment [20].
With AGCACGAGGGCAATGAGTTGATAGCACGGGTGGC, the PBM binding z-score in experiment [1] is 0.125; in experiment [2], 0.129; in experiment [3], -0.673; in experiment [4], -0.297; in [5], -0.733; in [6] it was 0.58. The PBM binding z-score in [7] is 0.928; in experiment [8] it was -0.00435; in [9], -0.788; in [10] it was -0.265; in experiment [11] it was 1.23; in [12] it was 0.791. Also, the PBM binding z-score is -0.0946 in [13]; -0.486 in experiment [14]; -0.285 in experiment [15]; 1.56 in [16]; 5.64 in [17]; 0.00535 in [18]. Also, the PBM binding z-score was -0.029 in [19] and 2.14 in experiment [20].
In the case of CCTAGCGGGCCAATCTGGGTCACTCAAGGCTTGA, the PBM binding z-score is 0.251 in experiment [1]; 0.915 in [2]; -0.728 in experiment [3]; 0.534 in experiment [4]; -1.32 in experiment [5]; 2.88 in experiment [6]. Further, the PBM binding z-score was 1.65 in experiment [7]; 1.99 in [8]; -0.227 in [9]; 1.17 in [10]; 3.83 in [11]; 4.82 in experiment [12]. Further, the PBM binding z-score in [13] is -0.426; in experiment [14] it was -0.554; in [15], 0.532; in experiment [16], 0.83; in [17] it was -0.579; in experiment [18], 1.49. The PBM binding z-score in experiment [19] was -0.347; in experiment [20] it was 1.45.
Turning to CCTGCTAGGTCATGGTCAGCTCATCTACAGTATG, the PBM binding z-score in experiment [1] is 3.3; in experiment [2], 2.63; in experiment [3], 0.179; in [4], 1.95; in experiment [5], 0.157; in experiment [6], 3.42. Also, the PBM binding z-score amounted to 2.25 in experiment [7]; 2.85 in experiment [8]; 0.448 in experiment [9]; 1.72 in experiment [10]; 4.36 in experiment [11]; 3.86 in experiment [12]. Also, the PBM binding z-score in [13] is -0.0537; in experiment [14], -0.157; in experiment [15] it was 1.09; in experiment [16], 1.52; in [17] it was -0.186; in experiment [18], 2.4. Also, the figures for the PBM binding z-score in [19] and in experiment [20] were 0.349 and 4.08, respectively.
On to TCTTGTAGATCAAAGGATAAGAAAGCCGAAGCCT, for which the PBM binding z-score in experiment [1] is 0.762; in [2] it was 0.274; in [3] it was -0.116; in experiment [4], -0.287; in [5], -0.528; in [6], 0.671. The PBM binding z-score in experiment [7] was determined as 1.13; in experiment [8], 3.36; in experiment [9], 3.43; in experiment [10] it was 3.38; in experiment [11], 1.75; in experiment [12] it was 0.245. For the same sequence, the PBM binding z-score in [13] is 0.639; in [14], -0.158; in experiment [15], 0.25; in experiment [16], -0.0029; in experiment [17], -0.483; in experiment [18], -0.193. In addition, the PBM binding z-score in [19] was 0.315; in [20], -0.125.
For the sequence GCTAGTCGGTCAGTAAAAGGTCACACACCGGTCG, the PBM binding z-score in experiment [1] came out at 4.06; in experiment [2], 4.97; in [3], 5.34; in [4] it was 4.32; in [5], 0.747; in experiment [6] it was 4.67. Further, the PBM binding z-score in [7] stood at 3.19; in experiment [8], 4.83; in [9] it was 2.43; in [10] it was 4.01; in experiment [11], 2.63; in [12] it was 3.74. Besides, the PBM binding z-score in experiment [13] stood at 0.159; in experiment [14], 0.0206; in experiment [15], 4.9; in [16], 5.25; in experiment [17] it was 1.05; in experiment [18] it was 6.26. In addition, the PBM binding z-score is 2.14 in [19] and 4.65 in experiment [20].
